Measurements: the supplement of paper PMC12282887
± gives the standard deviation of the averaged measurements.

What was measured:
Experiment in all cases: promoter activity interaction Z-score (Lux/OD deviation from empty-vector control); higher = stronger promoter induction by the compound
[1] = test system: E. coli BW25113 acrABp lux reporter
Summary of the method: (§1)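 Wild-type E. coli BW25113 and three single-gene deletion strains, each carrying a low-copy luxCDABE promoter reporter, were grown at 37°C in 40 µl LB Lennox per well of a 384-well plate. Every compound was applied at four 1:2 dilutions in biological duplicates, and OD600 and luminescence were read every 30 min for 12 h. Integration covered 0–8 h for wild type and 1–9 h for deletion strains, and wells under 10% of the median growth value were removed. Scores are Z-transformed residuals of growth-normalised luminescence fitted against a control.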

[2] = test system: E. coli BW25113 micFp lux reporter
Summary of the method: as §1

[3] = test system: E. coli BW25113 ompFp lux reporter
Summary of the method: as §1

[4] = test system: E. coli BW25113 robp lux reporter
Summary of the method: as §1

[5] = test system: E. coli BW25113 soxSp lux reporter
Summary of the method: as §1

[6] = test system: E. coli BW25113 tolCp lux reporter
Summary of the method: as §1

[7] = 23 µg/ml, genetic background: wild type
[8] = 23 µg/ml, genetic background: ΔmarA
[9] = 23 µg/ml, genetic background: Δrob
[10] = 23 µg/ml, genetic background: ΔsoxS
[11] = 46 µg/ml, genetic background: wild type
[12] = 46 µg/ml, genetic background: ΔmarA
[13] = 46 µg/ml, genetic background: Δrob
[14] = 46 µg/ml, genetic background: ΔsoxS
[15] = 92.1 µg/ml, genetic background: wild type
[16] = 92.1 µg/ml, genetic background: ΔmarA
[17] = 92.1 µg/ml, genetic background: Δrob
[18] = 92.1 µg/ml, genetic background: ΔsoxS
[19] = 184.2 µg/ml, genetic background: wild type
[20] = 184.2 µg/ml, genetic background: ΔmarA
[21] = 184.2 µg/ml, genetic background: Δrob
[22] = 184.2 µg/ml, genetic background: ΔsoxS

## COc1cc(/C=C/C(=O)CC(=O)/C=C/c2ccc(O)c(OC)c2)ccc1O [Curcumin]
[1]; [7]
  promoter activity interaction Z-score: -0.214 ± 0.21
[1]; [8]
  promoter activity interaction Z-score: 1.82 ± 1
[1]; [9]
  promoter activity interaction Z-score: 0.162 ± 0.49
[1]; [10]
  promoter activity interaction Z-score: 0.139 ± 0.18
[1]; [11]
  promoter activity interaction Z-score: 0.341 ± 0.83
[1]; [12]
  promoter activity interaction Z-score: 1.2 ± 0.066
[1]; [13]
  promoter activity interaction Z-score: 0.14 ± 0.34
[1]; [14]
  promoter activity interaction Z-score: 0.0402 ± 0.48
[1]; [15]
  promoter activity interaction Z-score: 0.529 ± 0.2
[1]; [16]
  promoter activity interaction Z-score: 1.08 ± 0.031
[1]; [17]
  promoter activity interaction Z-score: 0.869 ± 0.75
[1]; [18]
  promoter activity interaction Z-score: 0.0855 ± 0.34
[1]; [19]
  promoter activity interaction Z-score: 0.33 ± 0.052
[1]; [20]
  promoter activity interaction Z-score: 1.06 ± 1.1
[1]; [21]
  promoter activity interaction Z-score: 1.36 ± 1.6
[1]; [22]
  promoter activity interaction Z-score: 0.0296 ± 0.41
[2]; [7]
  promoter activity interaction Z-score: -0.542 ± 0.23
[2]; [8]
  promoter activity interaction Z-score: 0.217 ± 0.034
[2]; [9]
  promoter activity interaction Z-score: -0.24 ± 0.022
[2]; [10]
  promoter activity interaction Z-score: -0.0851 ± 0.53
[2]; [11]
  promoter activity interaction Z-score: -0.984 ± 0.24
[2]; [12]
  promoter activity interaction Z-score: 0.275 ± 0.043
[2]; [13]
  promoter activity interaction Z-score: -0.0884 ± 0.0078
[2]; [14]
  promoter activity interaction Z-score: 0.00161 ± 0.34
[2]; [15]
  promoter activity interaction Z-score: -0.158 ± 0.37
[2]; [16]
  promoter activity interaction Z-score: 0.257 ± 0.096
[2]; [17]
  promoter activity interaction Z-score: -0.122 ± 0.094
[2]; [18]
  promoter activity interaction Z-score: -0.241 ± 0.17
[2]; [19]
  promoter activity interaction Z-score: -0.608 ± 0.096
[2]; [20]
  promoter activity interaction Z-score: 0.122 ± 0.096
[2]; [21]
  promoter activity interaction Z-score: -0.251 ± 0.11
[2]; [22]
  promoter activity interaction Z-score: 0.0295 ± 0.21
[3]; [7]
  promoter activity interaction Z-score: -0.638 ± 0.26
[3]; [8]
  promoter activity interaction Z-score: 0.332 ± 0.5
[3]; [9]
  promoter activity interaction Z-score: 0.137 ± 1.3
[3]; [10]
  promoter activity interaction Z-score: -0.824 ± 0.29
[3]; [11]
  promoter activity interaction Z-score: -0.568 ± 0.12
[3]; [12]
  promoter activity interaction Z-score: 0.31 ± 0.57
[3]; [13]
  promoter activity interaction Z-score: 0.208 ± 0.91
[3]; [14]
  promoter activity interaction Z-score: -0.0625 ± 1.2
[3]; [15]
  promoter activity interaction Z-score: -0.201 ± 0.71
[3]; [16]
  promoter activity interaction Z-score: -0.362 ± 0.33
[3]; [17]
  promoter activity interaction Z-score: 0.836 ± 0.9
[3]; [18]
  promoter activity interaction Z-score: -0.27 ± 0.58
[3]; [19]
  promoter activity interaction Z-score: -0.368 ± 0.11
[3]; [20]
  promoter activity interaction Z-score: -0.675 ± 0.88
[3]; [21]
  promoter activity interaction Z-score: -0.647 ± 0.46
[3]; [22]
  promoter activity interaction Z-score: -0.351 ± 0.82
[4]; [7]
  promoter activity interaction Z-score: 0.788 ± 0.71
[4]; [8]
  promoter activity interaction Z-score: 1.07 ± 0.14
[4]; [9]
  promoter activity interaction Z-score: 0.0477 ± 0.46
[4]; [10]
  promoter activity interaction Z-score: 0.332 ± 0.6
[4]; [11]
  promoter activity interaction Z-score: 0.38 ± 0.33
[4]; [12]
  promoter activity interaction Z-score: 1.13 ± 0.87
[4]; [13]
  promoter activity interaction Z-score: 0.606 ± 0.79
[4]; [14]
  promoter activity interaction Z-score: 0.859 ± 0.5
[4]; [15]
  promoter activity interaction Z-score: 0.913 ± 0.078
[4]; [16]
  promoter activity interaction Z-score: 0.411 ± 0.0043
[4]; [17]
  promoter activity interaction Z-score: 0.829 ± 1.5
[4]; [18]
  promoter activity interaction Z-score: -0.797 ± 0.19
[4]; [19]
  promoter activity interaction Z-score: -0.161 ± 0.49
[4]; [20]
  promoter activity interaction Z-score: 0.0014 ± 0.21
[4]; [21]
  promoter activity interaction Z-score: 0.959 ± 1.3
[4]; [22]
  promoter activity interaction Z-score: 0.501 ± 0.48
[5]; [7]
  promoter activity interaction Z-score: -0.156 ± 0.019
[5]; [8]
  promoter activity interaction Z-score: 0.209 ± 0.098
[5]; [9]
  promoter activity interaction Z-score: -0.0921 ± 0.039
[5]; [10]
  promoter activity interaction Z-score: 0.264 ± 0.5
[5]; [11]
  promoter activity interaction Z-score: -0.559 ± 0.02
[5]; [12]
  promoter activity interaction Z-score: 0.12 ± 0.11
[5]; [13]
  promoter activity interaction Z-score: -0.0695 ± 0.0052
[5]; [14]
  promoter activity interaction Z-score: 0.244 ± 0.33
[5]; [15]
  promoter activity interaction Z-score: -0.204 ± 0.11
[5]; [16]
  promoter activity interaction Z-score: -0.148 ± 0.051
[5]; [17]
  promoter activity interaction Z-score: -0.206 ± 0.015
[5]; [18]
  promoter activity interaction Z-score: -0.186 ± 0.41
[5]; [19]
  promoter activity interaction Z-score: -0.42 ± 0.036
[5]; [20]
  promoter activity interaction Z-score: -0.399 ± 0.12
[5]; [21]
  promoter activity interaction Z-score: -0.341 ± 0.14
[5]; [22]
  promoter activity interaction Z-score: -0.153 ± 0.15
[6]; [7]
  promoter activity interaction Z-score: -0.731 ± 0.53
[6]; [8]
  promoter activity interaction Z-score: -0.0769 ± 0.49
[6]; [9]
  promoter activity interaction Z-score: -0.819 ± 0.47
[6]; [10]
  promoter activity interaction Z-score: 0.356 ± 0.35
[6]; [11]
  promoter activity interaction Z-score: -0.815 ± 0.45
[6]; [12]
  promoter activity interaction Z-score: 0.181 ± 0.66
[6]; [13]
  promoter activity interaction Z-score: -0.0696 ± 0.8
[6]; [14]
  promoter activity interaction Z-score: -0.467 ± 0.52
[6]; [15]
  promoter activity interaction Z-score: -0.469 ± 0.65
[6]; [16]
  promoter activity interaction Z-score: 0.826 ± 0.17
[6]; [17]
  promoter activity interaction Z-score: -0.739 ± 0.063
[6]; [18]
  promoter activity interaction Z-score: 0.259 ± 0.43
[6]; [19]
  promoter activity interaction Z-score: -0.549 ± 0.6
[6]; [20]
  promoter activity interaction Z-score: -0.037 ± 0.23
[6]; [21]
  promoter activity interaction Z-score: -0.376 ± 0.11
[6]; [22]
  promoter activity interaction Z-score: 0.000633 ± 0.47
